Laboratory results reported in PubChem BioAssay (NCATS).
Results filed as inconclusive are left out. Entries that show only a call come without a potency. Calls of active or inactive are those of the source. The call rests on the fitted dose curve; in most records, active means well fitted cell-killing curve with a large enough effect; inconclusive means small, poorly fitted or top-dose-only effect; inactive means flat fitted curve, though single readings scatter.

Test: Cell Viability - LYMP2-020 (AID 986); further: nearly all actives have a fitted effect of over 55% in size
Settings: series mostly up to 92.2 µM
Description: NIH Chemical Genomics Center [NCGC]
NIH Molecular Libraries Screening Centers Network [MLSCN]
National Institutes of Environmental Health Sciences [NIEHS]
National Toxicology Program [NTP]
We have developed a 1536-well cell-based assay for quantitative high throughput screening (qHTS) against a number of cell lines to determine in vitro cytotoxicity of small molecules. This particular assay uses a human lymphoblastoid cell line (LYMP2-020) purchased from Coriell Institute for Medical Research.
NCGC Assay Protocol Summary:
The CellTiter-Glo luminescent cell viability assay (Promega) is a homogeneous method to measure the number of viable cells in culture. The end point readout of this assay is based on quantitation of intracellular ATP, an indicator of metabolic activity, using the luciferase reaction. Luciferase catalyzes the oxidation of beetle Luciferin to oxyluciferin and light in the presence of ATP. The luminescent signal is proportional to amount of ATP present.
Using the CellTiter-Glo luminescent cell viability assay, the amount of cellular ATP was measured in the lymphoblastoid cell line with complete culture medium following compound treatment for 24 hours. The assay was performed in opaque white Kalypsys 1536-well plates. In the screen, tetraoctylammonium bromide was used as positive control. Library compounds were measured for their ability to cause acute toxicity in the cell line, as reflected by a decrease in intracellular ATP levels, in a concentration-dependent manner. […] AC50 values were determined from concentration-response data modeled with the standard Hill equation.
qHTS protocol for CellTiter Glo lymphoblastoid cellular assay
[Step] [Parameter] [Value] [Description]
1. Reagent; 5 uL; 2500 lymphoblastoid cells/well
2. Time; 5 hr; 37 C incubation
4. Controls; 23 nL; Tetraoctylammonium bromide 6.4pM to 92 uM
5. Time; 24 hr; 37 C incubation
6. Reagent; 5 uL; CellTiter Glo reagent
7. Time; 30 min; Room Temperature
8. Detection; Luminescence; Viewlux plate reader
Keywords: cell viability, cytotoxicity, lymphoblastoid cell line, luminescence, NTPHTS, NTPHTS_NCGC, NIEHS, DSSTox, MLSMR, MLSCN, NIH Roadmap, qHTS, NCGC
Potency means the concentration at half of the fitted maximal effect.

**Q.** For `CCOC(=O)CC(SP(=O)(OC)OC)C(=O)OCC` (stereo not given), which Potency is on record?
**A.** inactive

**Q.** Which Potency does the source give for `N#C/C(N)=C(/N)C#N` here?
**A.** inactive

**Q.** Which Potency does the source give for `O=C(O)CCl` here?
**A.** inactive

**Q.** With `O=C(Cl)OCc1ccccc1` as the compound, how does the Potency read?
**A.** inactive

**Q.** For `BrCC(Br)(Br)Br`, which Potency is on record?
**A.** 15.8 µM (active)

**Q.** Which Potency does the source give for `O=[N+]([O-])c1ccccc1O` here?
**A.** inactive

**Q.** With `Nc1cc(Cl)cc(C(=O)O)c1Cl` as the compound, how does the Potency read?
**A.** inactive

**Q.** For `CC(Cl)CCl` (stereo not given), which Potency is on record?
**A.** inactive

**Q.** With `CC(C)[C@]12CC(=O)[C@H](C)[C@H]1C2` as the compound, how does the Potency read?
**A.** inactive

**Q.** For `c1ccc(OCC2CO2)cc1` (stereo not given), which Potency is on record?
**A.** inactive

**Q.** For `CN(C)C(=O)Nc1ccc(Cl)cc1`, which Potency is on record?
**A.** inactive

**Q.** Which Potency does the source give for `COP(=S)(OC)SCn1nnc2ccccc2c1=O` here?
**A.** inactive

**Q.** For `c1ccc(C2CO2)cc1` (stereo not given), which Potency is on record?
**A.** inactive

**Q.** With `ClCCCCl` as the compound, how does the Potency read?
**A.** inactive

**Q.** For `Oc1cccc(Cl)c1Cl`, which Potency is on record?
**A.** inactive

**Q.** For `C=CC(=O)OCCN(C)C`, which Potency is on record?
**A.** inactive

**Q.** Which Potency does the source give for `C/C=C/C=O` here?
**A.** inactive

**Q.** With `CC(C)[N+](=O)[O-]` as the compound, how does the Potency read?
**A.** inactive

**Q.** Which Potency does the source give for `Oc1ccc(Cl)c(Cl)c1Cl` here?
**A.** inactive

**Q.** For `CC(C)OC(=O)Cc1ccccc1`, which Potency is on record?
**A.** inactive

**Q.** With `OC[P+](CO)(CO)CO` as the compound, how does the Potency read?
**A.** 12.6 µM (active)

**Q.** For `ClC(Cl)(Cl)C(Cl)(Cl)Cl`, which Potency is on record?
**A.** inactive

**Q.** With `CCBr` as the compound, how does the Potency read?
**A.** inactive

**Q.** With `O=[N+]([O-])c1cccc(O)c1` as the compound, how does the Potency read?
**A.** inactive

**Q.** With `CC(=O)[O-].CC(=O)[O-].CC(=O)[O-].[Cr+3]` as the compound, how does the Potency read?
**A.** inactive

**Q.** For `CCN(N=O)C(N)=O`, which Potency is on record?
**A.** inactive

**Q.** With `CN1CSC(=S)N(C)C1` as the compound, how does the Potency read?
**A.** 39.8 µM (active)

**Q.** Which Potency does the source give for `CC[N+](=O)[O-]` here?
**A.** inactive

**Q.** Which Potency does the source give for `CNC(=O)O/N=C/C(C)(C)S(C)=O` (stereo not given) here?
**A.** inactive

**Q.** For `CC(C)(COCC1CO1)COCC1CO1` (stereo not given), which Potency is on record?
**A.** inactive

**Q.** With `COc1c(C(C)(C)C)cc([N+](=O)[O-])c(C)c1[N+](=O)[O-]` as the compound, how does the Potency read?
**A.** inactive

**Q.** Which Potency does the source give for `Oc1cc(Cl)cc(Cl)c1` here?
**A.** inactive

**Q.** Which Potency does the source give for `CC(=O)NNc1ccccc1` here?
**A.** inactive

**Q.** With `CC(C)C#N` as the compound, how does the Potency read?
**A.** inactive

**Q.** Which Potency does the source give for `C=CCc1cc(OC)c2c(c1)OCO2` here?
**A.** inactive

**Q.** Which Potency does the source give for `N#CCBr` here?
**A.** inactive

**Q.** Which Potency does the source give for `Cc1ccc2c(c1N)C(=O)c1ccccc1C2=O` here?
**A.** inactive

**Q.** For `Cc1coc2c1CCC(C)C2` (stereo not given), which Potency is on record?
**A.** inactive

**Q.** With `NNC(N)=S` as the compound, how does the Potency read?
**A.** inactive

**Q.** For `COc1cc(-c2ccc(N)c(OC)c2)ccc1N`, which Potency is on record?
**A.** inactive
